Drawing on the supplement of paper PMC7530171, this text covers THP-1 cell loss for 15 compounds.

± gives the standard deviation.

The test system of the assay is THP-1. The experiment in a line: THP-1 cell loss relative to DMSO control; higher = more host cell loss (toxicity); extreme values may be limits of the assay. The following applies: 10 µM; 4 days; infection: M. tuberculosis H37Rv. How it is done: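 OICR kinase inhibitor library screened in duplicate at 10 uM against M. tuberculosis-infected THP-1 macrophages, 4 days at 37 C. THP-1 cell loss (cytotoxicity or loss of adherence) was quantified from Hoechst-stained nuclei counts by high-content imaging and normalised to the 1% DMSO control; 100 = complete loss of host cells.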
`N#CCc1ccc(Nc2nc(Nc3cc(C4CCC4)[nH]n3)c3ccccc3n2)cc1` returned a THP-1 cell loss of 100%. With `Cc1cc(Nc2cc(N3CCN(C)CC3)nc(/C=C/c3ccccc3)n2)n[nH]1`, the THP-1 cell loss is 70.7 ± 19%. Then `COc1cc(OC)c(C=C2C(=O)Nc3ccccc32)c(OC)c1`, with 45.3 ± 6.7%. Compound `NC(=O)Nc1cc(-c2cccc(F)c2)sc1C(=O)N[C@H]1CCCNC1` showed a THP-1 cell loss of 84.2 ± 22%. The figure for `Oc1cccc(-c2nc(N3CCOCC3)c3sccc3n2)c1` [PI3-Kinase a Inhibitor 2] is 62 ± 6.5%; for `Cc1ccc(C(=O)Nc2cccc(C(F)(F)F)c2)cc1-c1ccc2nc(NCCN3CCOCC3)ncc2c1` it is 100%. The compound `O=C(O)c1ccc(-c2c[nH]c3ncc(-c4ccccc4)cc23)cc1C1CCCC1` came in with a THP-1 cell loss of 9.42 ± 6.5%.

Take `Cc1cc(Nc2nc(N[C@@H](C)c3ncc(F)cn3)ncc2Cl)[nH]n1`: the THP-1 cell loss worked out at 4.08 ± 4.6%. `Cc1ccc2c(=O)c3ccccc3n(CCCN)c2c1C` showed a THP-1 cell loss of 100%. `Nc1nc(Nc2ccc(S(N)(=O)=O)cc2)nn1C(=S)Nc1c(F)cccc1F` [Cdk1/2 Inhibitor III]: the THP-1 cell loss is 5.81 ± 8.1%. Regarding `CNC(=O)c1cc(Oc2ccc(NC(=O)Nc3ccc(Cl)c(C(F)(F)F)c3)cc2)ccn1` [Sorafenib], the THP-1 cell loss turned out to be 100%. Regarding `Cc1ccc(F)c(NC(=O)Nc2ccc(-c3cccc4[nH]nc(N)c34)cc2)c1`, the THP-1 cell loss was found to be 84.1 ± 22%. `Cc1cc(C(=O)Nc2cc(Nc3ccc4c(/C=C/c5ccccn5)n[nH]c4c3)ccc2F)n(C)n1` registered a THP-1 cell loss of 54.6 ± 11%. Then `Cc1ccc(NC2=CC(=O)c3sc(C)nc3C2=O)cc1` [Ryuvidine], with 100%.

Consider `CC(C)c1cc(/C=C(\C#N)C(=O)NCCCc2ccccc2)cc(C(C)C)c1O` [Tyrphostin SU 1498], for which the THP-1 cell loss came to 30.1 ± 12%.
